# Compounds with a hit are over-represented: about 18% of the library has one in this group of screens.
# DT40 TDP1 CPT – DT40-hTDP1 cell growth loss with CPT; chicken DT40 Tdp1-/-;hTDP1 cells + 20 nM CPT, ATP luminescence, 48 h; Potency, µM (top dose mostly 46.2 µM), inactives show at the highest dose activity change, negative = growth inhibition, hits mostly inhibitors; hit rate 12% among 420,000; note: potency is the fitted concentration of half-maximal effect; nearly all actives have a fitted effect of over 55% in size
#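 Cell growth measured by CellTiter-Glo luminescence after a minimum 48 h, 37 C compound exposure with 20 nM CPT in Tdp1-knockout DT40 cells stably expressing hTDP1, seeded 400/well; qHTS titration format.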
# TDP1 inh – TDP1 (human) enzyme inhibition. hit rate 0.28% among 350,000. recombinant TDP1, AlphaScreen DNA substrate cleavage. Potency, µM (doses to about 130 µM), inactives show at the highest dose activity change, negative = inhibition, most hits filed as inhibitors. Q9NUW8. AID 485290; note: potency is the fitted concentration of half-maximal effect; nearly all actives have a fitted effect of over 40% in size
# Target sequence (Q9NUW8 whole entry, looked up): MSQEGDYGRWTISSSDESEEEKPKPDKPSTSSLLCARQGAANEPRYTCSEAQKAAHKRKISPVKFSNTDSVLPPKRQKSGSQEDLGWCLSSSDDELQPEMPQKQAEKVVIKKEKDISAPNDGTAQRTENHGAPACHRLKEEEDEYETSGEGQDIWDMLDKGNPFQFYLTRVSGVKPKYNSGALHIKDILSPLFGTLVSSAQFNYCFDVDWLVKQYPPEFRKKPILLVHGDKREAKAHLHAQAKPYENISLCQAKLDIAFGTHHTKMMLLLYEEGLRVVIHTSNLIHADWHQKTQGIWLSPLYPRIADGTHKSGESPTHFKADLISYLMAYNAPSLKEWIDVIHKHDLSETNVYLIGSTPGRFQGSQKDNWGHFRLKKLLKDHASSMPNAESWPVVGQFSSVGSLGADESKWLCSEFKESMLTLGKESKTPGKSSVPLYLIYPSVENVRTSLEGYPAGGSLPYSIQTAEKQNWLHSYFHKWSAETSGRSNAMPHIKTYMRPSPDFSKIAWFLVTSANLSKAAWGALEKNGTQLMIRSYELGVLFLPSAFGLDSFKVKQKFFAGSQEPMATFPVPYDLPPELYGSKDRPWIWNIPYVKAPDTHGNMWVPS
#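 Signal: AlphaScreen proximity between streptavidin donor and anti-FITC acceptor beads on intact substrate. Reaction: Tdp1 1 nM, substrate 15 nM final, 5 min RT after 15 min compound preincubation.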
# Six1-Eya2 blk – Six1/Eya2 interaction inhibition; activity change, % (no concentration beside the values); Q15475+O00167; hit rate 0.56% among 360,000; AlphaScreen GST-Six1/His-Eya2 binding, biochemical; stronger effect = lower value; in the data active = activity change below about -65%; inconclusive = mostly about -30% to -63%
#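 Homogeneous AlphaScreen proximity assay pairing GST-Six1 with His-tagged Eya2 (added as 5X mix: 250 nM and 500 nM) in 50 mM Tris pH 8.0, 300 mM NaCl, 1 mM TCEP. Glutathione donor and nickel acceptor beads; 1 h, 37 °C, dark.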
# IL1B secr inh – blocks inflammasome-driven IL-1 beta release; THP-1 LPS/ATP IL-1B secretion, AlphaLISA, 16 h; stronger effect = lower value; hit rate 4.7% among 360,000; activity change, % at 57.5 µM; in the data active = activity change below about -50%; inconclusive = mostly about -30% to -49%
#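 THP-1 cells pretreated 1 hr with compounds (up to 57.5 uM final), then stimulated with LPS (250 ng/mL final) plus ATP (1.25 mM final); secreted IL-1B measured by AlphaLISA after 16 hr, decreased signal indicating inhibition.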
# CtBP-E1A inh – blocks the CtBP interaction with E1A; activity change, % (no concentration beside the values); hit rate 0.49% among 340,000; AlphaScreen GST-E1A/His-CtBP binding, 1536-well; stronger effect = lower value; AID 651724; in the data active = activity change below about -65%; inconclusive = mostly about -30% to -63%
#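 Steps: dispense buffer (Tris pH 8.0, NaCl 300 mM, TCEP 1 mM, BSA, Tween 20); add 5X protein mix (GST-E1A, His-CtBP, 125 nM each); pin 23 nL compound; 2 h at 37 °C, dark; add 5X beads (50 ug/mL); 1 h; read.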
# TDP1 cell noCPT – qHTS for Inhibitors of human tyrosyl-DNA phosphodiesterase 1 (TDP1): qHTS in cells in absence of CPT. DT40 Tdp1-/- hTDP1 cells, no CPT, ATP luminescence, 48 h. hit rate 15% among 420,000. AID 686978, 2013. Potency, µM (top dose mostly 46.2 µM), for inactives: at the top dose activity change, negative = growth inhibition, hits mostly inhibitors; note: potency is the fitted concentration of half-maximal effect; nearly all actives have a fitted effect of over 55% in size
#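 Growth of hTDP1-complemented DT40 Tdp1-knockout cells is measured by ATP luminescence after at least 48 hr compound exposure at 37 °C, with DMSO substituting for the 20 nM CPT used in the parallel screen.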
# Starred values were filed as active, the others as inactive; ? = inconclusive; · = not tested or not shown; [ ] = dose if it differs, or a comment. Unless noted, calls come from the whole dose curve; as a rule, active = well fitted curve in the direction sought with a large enough effect; inconclusive = small, poorly fitted or top-dose-only effect, or another doubt; inactive = no such curve, though single readings can be large; an effect the other way counts as inactive or inconclusive. % is set by controls: 0 for no effect and ±100 for the full control effect.
SMILES,DT40 TDP1 CPT,TDP1 inh,Six1-Eya2 blk,IL1B secr inh,CtBP-E1A inh,TDP1 cell noCPT
O=C(Nc1nnc(C2CCCCC2)s1)C1CC(=O)N(c2ccc(F)cc2)C1 (configuration not stated),-2%,-10%,-3,21,-2,-30%
O=C(CC(=O)Nc1ccc(F)cc1F)Nc1ccc(F)cc1F,-1%,·,-2,-25,-1,2%
COc1ccc(CCNC(=O)c2ccc3c(Cl)c4c(nc3c2)CCCC4)cc1OC,15µM*,3%,·,·,·,4.1µM*
O=C1C(Cl)=C(N2CCCCCC2)C(=O)N1c1ccccc1Cl,-6%,·,19,-14,21,11%
CCc1ccccc1Nc1cc(C(=O)NCCc2ccccc2)c2ccccc2n1,?,0%,·,·,·,?
CC(OC(=O)c1ccc(O)cc1)C(=O)Nc1cc(C(F)(F)F)ccc1Cl (configuration not stated),?,·,3,32,7,?
COc1ccc2[nH]c3c(c2c1)CCN1C(=O)C(CC(=O)NC/C=C(\C)CCC=C(C)C)C[C@H](C(=O)N2CCCCC2)[C@@]31C (some centres not stated),·,0%[56.1 µM],·,·,·,·
COCCCNC(=O)C1CCN(C(=O)c2cc3sccc3n2Cc2ccc(Cl)cc2)CC1,13µM*,1%,·,·,·,21µM*
CCOc1cc(C(=O)Nc2ccc3nc(Nc4cccc(Cl)c4)cc(C)c3c2)cc(OCC)c1OCC,4.6µM*,1%,·,·,·,6.5µM*
COc1cccc(C(=O)NCC2Cc3cccc(-c4cccnc4)c3O2)c1 (configuration not stated),-12%[9.04 µM],·,·,·,·,?
CCC(C)NC(=O)C1CCN(C(=O)c2cc3sccc3n2Cc2ccc(Cl)cc2)CC1 (configuration not stated),3.7µM*,3%,·,·,·,2.1µM*
COc1ccc(CCN2C(=O)c3cccnc3C2=O)cc1OC,0%,-3%,-3,-2,-5,6%
Fc1ccc(Nc2nc(SCc3ccccc3F)nc3ccccc23)cc1,16µM*,4%,·,·,·,16µM*
CCC1CCCCN1C(=O)CSc1nc(-c2ccc(OC)c(OC)c2)cc(C(F)(F)F)n1 (configuration not stated),?,-10%,·,·,·,23µM*
Cc1nc2ccccc2c2oc(C(=O)N3CCN(C4CCCCC4)CC3)cc12,21µM*,-3%,-16,-4,-12,12µM*
Cc1cc2ccccc2n1CCNCc1c(C(=O)N2CCOCC2)nc2ccccn12,?,·,-16,-3,-8,-8%
CCCCCCCCCCCCCCCC[n+]1ccc(/C=C/c2c[nH]c3ccccc23)cc1,0.89µM*,·,·,·,·,0.71µM*
Cc1ccc(S(=O)(=O)NCCC(=O)NCc2ccc3c(c2)OCO3)cc1C,-11%,6%,-1,-9,-1,-2%
CC[C@@H](C)[C@@H]1CN([C@@H](C)CN2CCC[C@H]2CN2C(N)=NC[C@H]2CC(C)C)C(=N)N1CCc1ccc(Cl)c(Cl)c1,?,-2%,8,?,-2,?
CSc1ccc(/C=C/C(=O)OCC(=O)NCC2CCCO2)cc1 (configuration not stated),?,0%,7,17,-6,?
COc1ccccc1/C=C/C=N/n1c(-c2ccc(Cl)cc2)n[nH]c1=S,?,8%,-17,12,-4,16µM*
Cc1ccc(S(=O)(=O)N/N=C/c2cccc3c2OCCO3)cc1,?,5%,7,23,-1,-37%
Cc1ccc(NS(=O)(=O)c2ccc(C)c(C(=O)Nc3ccc(S(=O)(=O)Nc4onc(C)c4C)cc3)c2)cc1,-11%,·,-11,4,-5,-5%
CCn1c(SCc2ccc(C#N)cc2)nnc1-c1ccc(S(=O)(=O)N2CCCCC2)cc1,15µM*,-3%,-4,-6,6,?
COc1ccc(NC(=O)N2CCN(C(=O)C3CCCO3)CC2)cc1 (configuration not stated),11%,4%,3,4,19,0%
SMILES,DT40 TDP1 CPT,TDP1 inh,Six1-Eya2 blk,IL1B secr inh,CtBP-E1A inh,TDP1 cell noCPT
CSCCC(NC(=O)c1ccccc1)C(=O)NNC(=O)c1ccccc1 (configuration not stated),-5%,1%,-8,?,-23,-5%
CCOc1ccc(NC(=O)Cn2cc(C(=O)c3ccc(C)cc3)c(=O)c3cc4c(cc32)OCO4)cc1,-28%,6%,·,·,·,-7%
CCCCN1CC(COCc2ccccc2)Oc2cccc(Oc3ccccc3)c2S1(=O)=O (configuration not stated),?,·,0,0,-18,18µM*
CN1/C(=C\C=C(C#N)C#N)C(C)(C)c2ccccc21,-7%,6%,12,19,·,-16%
CCOc1ccc(Cl)cc1-c1cc(C(=O)NCc2ccccc2OC)[nH]n1,?,·,2,0,-15,18µM*
Cc1cc2c(cc1C)N(Cc1ccc(Cl)cc1)C1=NCCCN12,2.6µM*,·,1,·,6,5.2µM*
Cc1ccc(/C(O)=C2/C(=O)C(=O)N(CCCn3ccnc3)C2c2cccnc2)cc1 (configuration not stated),8%,·,3,19,2,-1%
COC(=O)c1ccc(NC(=O)c2ccccc2N(C)S(=O)(=O)c2ccccc2)cc1,?,1%,-3,-19,6,21µM*
Cc1cc(C(=O)N/N=C/c2ccc(C)o2)c2ccccc2n1,1.5µM*,-3%,-10,52,4,1.3µM*
O=C(CCCO)c1ccc2c(c1)OCCO2,-26%,2%,-8,-5,-10,-9%
C1=C(c2ccccc2)Nc2nnnn2C1,-6%,-10%,3,17,10,-7%
C=C(C)COc1ccc(-c2[nH]ncc2-c2ccccc2OC)c(O)c1,26µM*,6%,-3,-60*,-2,26µM*
CC(=O)NC1CCC(=O)C=C1c1ccccc1 (configuration not stated),-2%,·,7,14,-15,-17%
CCOC(=O)N1CCN([N+]([O-])=NOc2cc(O/N=[N+](\[O-])N(C)C)c([N+](=O)[O-])cc2[N+](=O)[O-])CC1,·,5%,·,·,·,·
O=C(CCCCCn1c(=S)[nH]c2cc3c(cc2c1=O)OCO3)N1CCN(C2CCCCC2)CC1,?,2%,-4,-74*,-1,?
O=C(c1cc2sccc2n1Cc1ccc(F)cc1)N1CCN(c2nc3ccccc3s2)CC1,13µM*,5%[56.1 µM],-16,0,-9,21µM*
CCOC(=O)c1ccccc1NC1c2ccccc2C(=O)N1C1CCN(C(=O)OCC)CC1 (configuration not stated),?,-8%,0,-8,0,16µM*
CCCN(CCC)S(=O)(=O)c1ccc(C(=O)N2CCC(=O)c3ccccc32)cc1,?,2%,3,19,-2,23µM*
